# In article PMC11006913:
# Changes are numbered by the printed parent chain.
# Legend:
# Assay in all cases: PBM; 200 nM protein, PBS
# Conditions in all cases: dsDNA, one strand shown
# [1] = target: SHOX (Homo sapiens, UniProt O15266 103-189, R173C)
# [2] = target: HOXA4 (Homo sapiens, UniProt Q00056 201-287, W262F)
# [3] = target: T1, VENTX (Homo sapiens, UniProt O95231 78-163, R121Q)
# T1 sequence: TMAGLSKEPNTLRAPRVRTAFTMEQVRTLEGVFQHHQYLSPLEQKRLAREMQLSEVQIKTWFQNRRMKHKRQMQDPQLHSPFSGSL
# [4] = target: T2, VENTX (Homo sapiens, UniProt O95231 78-163, Y115F)
# T2 sequence: T1 sequence with Y38F, Q44R
# [5] = target: HOXA2 (Homo sapiens, UniProt O43364 129-215, R185T)
# [6] = target: ALX3 (Homo sapiens, UniProt O95076 139-225, N203Q)
# [7] = target: HOXA2 (Homo sapiens, UniProt O43364 129-215, R185K)
# [8] = target: ALX3 (Homo sapiens, UniProt O95076 139-225)
# [9] = target: VAX1 (Homo sapiens, UniProt Q5SQQ9 86-172)
# [10] = target: VAX1 (Homo sapiens, UniProt Q5SQQ9 86-172, T142I)
# [11] = target: HOXA2 (Homo sapiens, UniProt O43364 129-215, Y150S)
# [12] = target: ALX3 (Homo sapiens, UniProt O95076 139-225, N203S)
# [13] = target: HOXA2 (Homo sapiens, UniProt O43364 129-215)
# [14] = target: VAX1 (Homo sapiens, UniProt Q5SQQ9 86-172, K157R)
# [15] = target: T3, PAX4 (Homo sapiens, UniProt O43316 9-242, F177V)
# T3 sequence: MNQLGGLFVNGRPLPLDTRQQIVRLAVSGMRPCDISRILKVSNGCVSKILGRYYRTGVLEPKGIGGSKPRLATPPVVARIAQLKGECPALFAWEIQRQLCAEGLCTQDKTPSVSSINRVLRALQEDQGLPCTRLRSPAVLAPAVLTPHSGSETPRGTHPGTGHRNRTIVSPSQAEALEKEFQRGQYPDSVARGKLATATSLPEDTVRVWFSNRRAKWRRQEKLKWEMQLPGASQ
# [16] = target: T4, PAX4 (Homo sapiens, UniProt O43316 9-242, F177Y)
# T4 sequence: T3 sequence with V169Y
# [17] = target: HOXA7 (Homo sapiens, UniProt P31268 116-202)
# [18] = target: HOXB6 (Homo sapiens, UniProt P17509 132-218, K202E)
# [19] = target: HOXA7 (Homo sapiens, UniProt P31268 116-202, W177C)
# [20] = target: HOXB6 (Homo sapiens, UniProt P17509 132-218)
# Chain of HOXB6 (Homo sapiens, UniProt P17509 132-218) (P17509 132-218): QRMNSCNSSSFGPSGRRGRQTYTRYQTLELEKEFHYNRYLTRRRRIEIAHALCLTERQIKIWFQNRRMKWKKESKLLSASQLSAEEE
# Chain of ALX3 (Homo sapiens, UniProt O95076 139-225) (O95076 139-225): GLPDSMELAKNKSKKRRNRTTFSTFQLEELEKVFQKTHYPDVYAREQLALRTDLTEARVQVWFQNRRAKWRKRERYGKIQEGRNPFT
# Chain of HOXA2 (Homo sapiens, UniProt O43364 129-215, R185K) (O43364 129-215 R185K): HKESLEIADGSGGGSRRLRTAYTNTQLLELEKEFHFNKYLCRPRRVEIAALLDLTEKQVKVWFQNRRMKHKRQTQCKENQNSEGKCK
# Chain of HOXA2 (Homo sapiens, UniProt O43364 129-215, Y150S) (O43364 129-215 Y150S): as the sequence (O43364 129-215 R185K) above, with Y22S, K57R counted along it
# Chain of SHOX (O15266 103-189 R173C): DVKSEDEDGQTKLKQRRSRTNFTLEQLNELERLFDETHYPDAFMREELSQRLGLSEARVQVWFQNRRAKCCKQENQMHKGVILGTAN
# Chain of ALX3 (Homo sapiens, UniProt O95076 139-225, N203Q) (O95076 139-225 N203Q): as the sequence (O95076 139-225) above, with N65Q counted along it
# Chain of HOXA2 (Homo sapiens, UniProt O43364 129-215) (O43364 129-215): as the sequence (O43364 129-215 R185K) above, with K57R counted along it
# Chain of HOXA2 (Homo sapiens, UniProt O43364 129-215, R185T) (O43364 129-215 R185T): as the sequence (O43364 129-215 R185K) above, with K57T counted along it
# Chain of HOXA4 (Q00056 201-287 W262F): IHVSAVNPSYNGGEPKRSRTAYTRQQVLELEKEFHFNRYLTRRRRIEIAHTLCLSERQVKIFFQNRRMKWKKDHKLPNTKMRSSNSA
# Chain of ALX3 (Homo sapiens, UniProt O95076 139-225, N203S) (O95076 139-225 N203S): as the sequence (O95076 139-225) above, with N65S counted along it
# Chain of HOXA7 (Homo sapiens, UniProt P31268 116-202) (P31268 116-202): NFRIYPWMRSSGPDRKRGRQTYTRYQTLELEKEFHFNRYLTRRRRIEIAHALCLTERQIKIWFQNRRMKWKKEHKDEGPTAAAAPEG
# Chain of HOXB6 (Homo sapiens, UniProt P17509 132-218, K202E) (P17509 132-218 K202E): as the sequence (P17509 132-218) above, with K71E counted along it
# Chain of HOXA7 (Homo sapiens, UniProt P31268 116-202, W177C) (P31268 116-202 W177C): as the sequence (P31268 116-202) above, with W62C counted along it
# Chain of VAX1 (Homo sapiens, UniProt Q5SQQ9 86-172) (Q5SQQ9 86-172): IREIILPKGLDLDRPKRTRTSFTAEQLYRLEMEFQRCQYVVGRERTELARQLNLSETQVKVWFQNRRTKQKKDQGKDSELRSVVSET
# Chain of VAX1 (Homo sapiens, UniProt Q5SQQ9 86-172, K157R) (Q5SQQ9 86-172 K157R): as the sequence (Q5SQQ9 86-172) above, with K72R counted along it
# Chain of VAX1 (Homo sapiens, UniProt Q5SQQ9 86-172, T142I) (Q5SQQ9 86-172 T142I): as the sequence (Q5SQQ9 86-172) above, with T57I counted along it
sequence,measurement,setting,value
CCGAGCGG,binding signal,[1],"7.07 upbm affinity estimate (log intensity, higher = more binding, comparable within an allelic series)"
same,binding signal,[2],"9.89 upbm affinity estimate (log intensity, higher = more binding, comparable within an allelic series)"
CAATTAGG,binding signal,[3],"12 upbm affinity estimate (log intensity, higher = more binding, comparable within an allelic series)"
same,binding signal,[4],"11.7 upbm affinity estimate (log intensity, higher = more binding, comparable within an allelic series)"
same,binding signal,[5],"12.9 upbm affinity estimate (log intensity, higher = more binding, comparable within an allelic series)"
same,binding signal,[6],"8.27 upbm affinity estimate (log intensity, higher = more binding, comparable within an allelic series)"
same,binding signal,[1],"9.72 upbm affinity estimate (log intensity, higher = more binding, comparable within an allelic series)"
same,binding signal,[7],"13 upbm affinity estimate (log intensity, higher = more binding, comparable within an allelic series)"
same,binding signal,[8],"12.2 upbm affinity estimate (log intensity, higher = more binding, comparable within an allelic series)"
same,binding signal,[9],"12.9 upbm affinity estimate (log intensity, higher = more binding, comparable within an allelic series)"
same,binding signal,[10],"12.8 upbm affinity estimate (log intensity, higher = more binding, comparable within an allelic series)"
same,binding signal,[11],"10.8 upbm affinity estimate (log intensity, higher = more binding, comparable within an allelic series)"
same,binding signal,[12],"8.37 upbm affinity estimate (log intensity, higher = more binding, comparable within an allelic series)"
same,binding signal,[13],"12.1 upbm affinity estimate (log intensity, higher = more binding, comparable within an allelic series)"
same,binding signal,[14],"12.7 upbm affinity estimate (log intensity, higher = more binding, comparable within an allelic series)"
ACAATTAG,binding signal,[3],"11.8 upbm affinity estimate (log intensity, higher = more binding, comparable within an allelic series)"
same,binding signal,[4],"11.6 upbm affinity estimate (log intensity, higher = more binding, comparable within an allelic series)"
same,binding signal,[1],"9.13 upbm affinity estimate (log intensity, higher = more binding, comparable within an allelic series)"
AATTATAA,binding signal,[6],"8.51 upbm affinity estimate (log intensity, higher = more binding, comparable within an allelic series)"
same,binding signal,[1],"9.09 upbm affinity estimate (log intensity, higher = more binding, comparable within an allelic series)"
same,binding signal,[8],"12.4 upbm affinity estimate (log intensity, higher = more binding, comparable within an allelic series)"
same,binding signal,[12],"8.6 upbm affinity estimate (log intensity, higher = more binding, comparable within an allelic series)"
AATTAGAT,binding signal,[6],"8.42 upbm affinity estimate (log intensity, higher = more binding, comparable within an allelic series)"
same,binding signal,[1],"9.16 upbm affinity estimate (log intensity, higher = more binding, comparable within an allelic series)"
same,binding signal,[15],"10.6 upbm affinity estimate (log intensity, higher = more binding, comparable within an allelic series)"
same,binding signal,[8],"12.4 upbm affinity estimate (log intensity, higher = more binding, comparable within an allelic series)"
same,binding signal,[16],"10.9 upbm affinity estimate (log intensity, higher = more binding, comparable within an allelic series)"
same,binding signal,[12],"8.49 upbm affinity estimate (log intensity, higher = more binding, comparable within an allelic series)"
AATTAGCA,binding signal,[3],"11.7 upbm affinity estimate (log intensity, higher = more binding, comparable within an allelic series)"
same,binding signal,[4],"11.5 upbm affinity estimate (log intensity, higher = more binding, comparable within an allelic series)"
same,binding signal,[5],"12.4 upbm affinity estimate (log intensity, higher = more binding, comparable within an allelic series)"
same,binding signal,[6],"8.31 upbm affinity estimate (log intensity, higher = more binding, comparable within an allelic series)"
same,binding signal,[1],"9.43 upbm affinity estimate (log intensity, higher = more binding, comparable within an allelic series)"
same,binding signal,[7],"13 upbm affinity estimate (log intensity, higher = more binding, comparable within an allelic series)"
same,binding signal,[15],"10.5 upbm affinity estimate (log intensity, higher = more binding, comparable within an allelic series)"
same,binding signal,[8],"12.2 upbm affinity estimate (log intensity, higher = more binding, comparable within an allelic series)"
same,binding signal,[16],"10.9 upbm affinity estimate (log intensity, higher = more binding, comparable within an allelic series)"
same,binding signal,[11],"10.8 upbm affinity estimate (log intensity, higher = more binding, comparable within an allelic series)"
same,binding signal,[2],"11.5 upbm affinity estimate (log intensity, higher = more binding, comparable within an allelic series)"
same,binding signal,[12],"8.36 upbm affinity estimate (log intensity, higher = more binding, comparable within an allelic series)"
same,binding signal,[13],"12.1 upbm affinity estimate (log intensity, higher = more binding, comparable within an allelic series)"
GACAATTA,binding signal,[17],"11.2 upbm affinity estimate (log intensity, higher = more binding, comparable within an allelic series)"
same,binding signal,[18],"9.96 upbm affinity estimate (log intensity, higher = more binding, comparable within an allelic series)"
same,binding signal,[1],"9.21 upbm affinity estimate (log intensity, higher = more binding, comparable within an allelic series)"
same,binding signal,[19],"8.85 upbm affinity estimate (log intensity, higher = more binding, comparable within an allelic series)"
same,binding signal,[20],"11.7 upbm affinity estimate (log intensity, higher = more binding, comparable within an allelic series)"
GCCAGCGA,binding signal,[3],"8.16 upbm affinity estimate (log intensity, higher = more binding, comparable within an allelic series)"
same,binding signal,[4],"8.18 upbm affinity estimate (log intensity, higher = more binding, comparable within an allelic series)"
CCGAGACC,binding signal,[6],"7.75 upbm affinity estimate (log intensity, higher = more binding, comparable within an allelic series)"
same,binding signal,[8],"7.48 upbm affinity estimate (log intensity, higher = more binding, comparable within an allelic series)"
same,binding signal,[2],"9.94 upbm affinity estimate (log intensity, higher = more binding, comparable within an allelic series)"
same,binding signal,[12],"7.73 upbm affinity estimate (log intensity, higher = more binding, comparable within an allelic series)"
CCAGGACC,binding signal,[3],"8.04 upbm affinity estimate (log intensity, higher = more binding, comparable within an allelic series)"
same,binding signal,[4],"8.14 upbm affinity estimate (log intensity, higher = more binding, comparable within an allelic series)"
CGCAATTA,binding signal,[17],"11.2 upbm affinity estimate (log intensity, higher = more binding, comparable within an allelic series)"
same,binding signal,[4],"11.4 upbm affinity estimate (log intensity, higher = more binding, comparable within an allelic series)"
same,binding signal,[18],"9.82 upbm affinity estimate (log intensity, higher = more binding, comparable within an allelic series)"
same,binding signal,[5],"12.4 upbm affinity estimate (log intensity, higher = more binding, comparable within an allelic series)"
same,binding signal,[7],"13.1 upbm affinity estimate (log intensity, higher = more binding, comparable within an allelic series)"
same,binding signal,[11],"10.7 upbm affinity estimate (log intensity, higher = more binding, comparable within an allelic series)"
same,binding signal,[19],"8.67 upbm affinity estimate (log intensity, higher = more binding, comparable within an allelic series)"
same,binding signal,[13],"12.1 upbm affinity estimate (log intensity, higher = more binding, comparable within an allelic series)"
same,binding signal,[20],"11.7 upbm affinity estimate (log intensity, higher = more binding, comparable within an allelic series)"
